In publication PMC7862700, “An all-to-all approach to the identification of sequence-specific readers for epigenetic DNA modifications on cytosine”:

Assays:
Experiment in all cases: DAPPL (digital affinity profiling via proximity ligation, sequencing); 10 mM Tris-HCl pH 7.5, 50 mM NaCl, 1 mM DTT, 4% glycerol, room temperature, 30 min; GST-TFs on glutathione beads, 16-mer random dsDNA library, 0.1% formaldehyde crosslink after washing; high values mean tight binding
[1] = target: T1, FEV (Homo sapiens, UniProt Q99581 1-238); settings: protein: recombinant; tags: N-terminal GST; dsDNA, one strand shown
T1 sequence: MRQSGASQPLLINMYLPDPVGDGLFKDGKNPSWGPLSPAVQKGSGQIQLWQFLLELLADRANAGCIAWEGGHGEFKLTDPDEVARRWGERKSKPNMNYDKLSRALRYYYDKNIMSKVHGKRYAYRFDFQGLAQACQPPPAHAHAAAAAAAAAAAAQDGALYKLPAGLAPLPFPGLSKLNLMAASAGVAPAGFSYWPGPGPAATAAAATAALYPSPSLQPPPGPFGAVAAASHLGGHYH
Outline: (§1)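 Beads coated with glutathione captured GST-fused human transcription factors that had been expressed in yeast, and the factors were then given DNA barcodes and pooled with a tag-only sample. The pools were incubated with 200 nmole of a random double-stranded 16-mer DNA library in Tris/NaCl/DTT/glycerol buffer for 30 min at room temperature, washed, crosslinked with 0.1% formaldehyde and proximity-ligated with BsaI/T4 ligase at 37 °C for 1 h. PCR amplification and Illumina NextSeq500 sequencing came last. Binding signal is each hexamer's read frequency for a factor divided by its frequency for the tag-only sample.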

[2] = target: ETV5 (Homo sapiens, UniProt P41161 1-510); settings: protein: recombinant; tags: N-terminal GST; dsDNA, one strand shown
Sequence of ETV5 (P41161 whole entry): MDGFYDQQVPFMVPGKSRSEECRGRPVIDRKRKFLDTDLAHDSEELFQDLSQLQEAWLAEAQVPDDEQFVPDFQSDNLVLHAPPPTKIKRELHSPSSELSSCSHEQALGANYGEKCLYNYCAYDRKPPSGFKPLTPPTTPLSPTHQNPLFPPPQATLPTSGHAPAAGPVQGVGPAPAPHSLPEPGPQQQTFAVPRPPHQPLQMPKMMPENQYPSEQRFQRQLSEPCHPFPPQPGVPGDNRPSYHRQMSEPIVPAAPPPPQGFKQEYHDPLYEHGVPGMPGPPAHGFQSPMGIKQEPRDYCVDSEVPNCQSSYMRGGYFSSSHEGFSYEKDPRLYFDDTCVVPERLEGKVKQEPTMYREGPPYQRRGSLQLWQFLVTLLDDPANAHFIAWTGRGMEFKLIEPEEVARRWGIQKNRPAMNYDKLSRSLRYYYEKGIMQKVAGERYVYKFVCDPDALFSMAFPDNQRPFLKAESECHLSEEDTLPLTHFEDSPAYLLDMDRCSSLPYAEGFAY
Outline: as §1

[3] = target: HSF1 (Homo sapiens, UniProt Q00613 1-529); settings: protein: recombinant; tags: N-terminal GST; chain copies: 3; dsDNA, one strand shown
Sequence of HSF1 (Q00613 whole entry): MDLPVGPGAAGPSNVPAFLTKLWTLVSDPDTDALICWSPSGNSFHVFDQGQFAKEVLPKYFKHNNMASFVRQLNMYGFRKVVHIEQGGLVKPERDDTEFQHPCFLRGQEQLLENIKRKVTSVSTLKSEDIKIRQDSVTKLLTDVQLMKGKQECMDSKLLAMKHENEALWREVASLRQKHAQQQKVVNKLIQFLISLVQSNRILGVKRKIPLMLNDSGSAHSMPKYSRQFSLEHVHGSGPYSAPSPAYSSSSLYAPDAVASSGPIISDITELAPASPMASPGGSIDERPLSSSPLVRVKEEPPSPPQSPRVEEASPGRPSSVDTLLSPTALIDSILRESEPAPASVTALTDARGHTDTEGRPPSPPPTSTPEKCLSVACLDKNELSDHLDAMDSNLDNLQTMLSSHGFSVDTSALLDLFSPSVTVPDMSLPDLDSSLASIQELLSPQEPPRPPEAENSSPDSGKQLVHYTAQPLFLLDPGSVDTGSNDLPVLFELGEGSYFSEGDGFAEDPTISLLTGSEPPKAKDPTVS
Outline: as §1

[4] = target: T2, SPIC (Homo sapiens, UniProt Q8N5J4 1-248); settings: protein: recombinant; tags: N-terminal GST; dsDNA, one strand shown
T2 sequence: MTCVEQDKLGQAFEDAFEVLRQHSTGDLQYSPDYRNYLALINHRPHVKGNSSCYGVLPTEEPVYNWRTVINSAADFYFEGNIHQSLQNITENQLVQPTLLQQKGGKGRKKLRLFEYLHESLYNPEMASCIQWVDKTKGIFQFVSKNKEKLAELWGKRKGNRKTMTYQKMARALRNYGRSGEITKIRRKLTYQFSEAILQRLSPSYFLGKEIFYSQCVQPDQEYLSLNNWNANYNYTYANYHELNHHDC
Outline: as §1

[5] = target: ELF4 (Homo sapiens, UniProt Q99607 1-663); settings: protein: recombinant; tags: N-terminal GST; dsDNA, one strand shown
Sequence of ELF4 (Q99607 whole entry): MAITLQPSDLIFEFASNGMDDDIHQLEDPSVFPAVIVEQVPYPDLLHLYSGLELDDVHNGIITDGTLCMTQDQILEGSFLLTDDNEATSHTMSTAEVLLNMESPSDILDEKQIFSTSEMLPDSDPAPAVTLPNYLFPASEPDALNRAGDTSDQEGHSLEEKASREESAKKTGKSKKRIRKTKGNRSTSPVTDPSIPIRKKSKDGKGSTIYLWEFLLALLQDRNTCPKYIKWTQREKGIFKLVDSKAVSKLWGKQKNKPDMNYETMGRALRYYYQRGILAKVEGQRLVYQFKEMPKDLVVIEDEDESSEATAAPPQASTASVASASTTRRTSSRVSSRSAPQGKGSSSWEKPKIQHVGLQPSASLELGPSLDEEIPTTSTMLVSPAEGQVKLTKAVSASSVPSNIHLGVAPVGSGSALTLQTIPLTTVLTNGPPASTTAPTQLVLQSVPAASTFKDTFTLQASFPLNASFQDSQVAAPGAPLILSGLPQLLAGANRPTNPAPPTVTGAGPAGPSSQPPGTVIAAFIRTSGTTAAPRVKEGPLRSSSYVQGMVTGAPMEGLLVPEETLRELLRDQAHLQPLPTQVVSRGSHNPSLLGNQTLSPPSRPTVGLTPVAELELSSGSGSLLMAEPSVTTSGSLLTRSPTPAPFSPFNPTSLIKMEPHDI
Outline: as §1

[6] = target: T3, ELK4 (Homo sapiens, UniProt P28324-2 1-405); settings: protein: recombinant; tags: N-terminal GST; dsDNA, one strand shown
T3 sequence: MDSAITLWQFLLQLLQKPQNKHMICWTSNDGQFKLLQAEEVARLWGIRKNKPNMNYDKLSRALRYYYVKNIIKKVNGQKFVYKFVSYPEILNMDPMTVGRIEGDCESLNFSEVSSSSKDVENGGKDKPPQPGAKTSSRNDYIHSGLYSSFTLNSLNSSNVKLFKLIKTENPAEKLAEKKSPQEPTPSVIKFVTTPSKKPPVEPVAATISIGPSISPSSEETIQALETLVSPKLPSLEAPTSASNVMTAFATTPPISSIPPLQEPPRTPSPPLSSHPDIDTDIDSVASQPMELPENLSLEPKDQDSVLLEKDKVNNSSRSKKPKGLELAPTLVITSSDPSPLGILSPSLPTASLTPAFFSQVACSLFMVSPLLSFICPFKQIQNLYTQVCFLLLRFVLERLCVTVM
Outline: as §1

[7] = target: T4, ETV2 (Homo sapiens, UniProt O00321 1-342); settings: protein: recombinant; tags: N-terminal GST; dsDNA, one strand shown
T4 sequence: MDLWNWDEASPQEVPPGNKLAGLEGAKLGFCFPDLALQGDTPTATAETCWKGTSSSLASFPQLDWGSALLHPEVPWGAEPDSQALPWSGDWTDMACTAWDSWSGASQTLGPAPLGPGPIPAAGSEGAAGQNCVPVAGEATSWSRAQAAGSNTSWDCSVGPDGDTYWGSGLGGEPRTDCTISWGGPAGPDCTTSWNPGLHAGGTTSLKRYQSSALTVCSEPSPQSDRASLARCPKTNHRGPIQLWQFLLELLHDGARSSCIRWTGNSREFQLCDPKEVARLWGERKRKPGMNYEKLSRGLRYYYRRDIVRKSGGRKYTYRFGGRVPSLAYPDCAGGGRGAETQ
Outline: as §1

[8] = target: T5, ELF3 (Homo sapiens, UniProt P78545 1-371); settings: protein: recombinant; tags: N-terminal GST; dsDNA, one strand shown
T5 sequence: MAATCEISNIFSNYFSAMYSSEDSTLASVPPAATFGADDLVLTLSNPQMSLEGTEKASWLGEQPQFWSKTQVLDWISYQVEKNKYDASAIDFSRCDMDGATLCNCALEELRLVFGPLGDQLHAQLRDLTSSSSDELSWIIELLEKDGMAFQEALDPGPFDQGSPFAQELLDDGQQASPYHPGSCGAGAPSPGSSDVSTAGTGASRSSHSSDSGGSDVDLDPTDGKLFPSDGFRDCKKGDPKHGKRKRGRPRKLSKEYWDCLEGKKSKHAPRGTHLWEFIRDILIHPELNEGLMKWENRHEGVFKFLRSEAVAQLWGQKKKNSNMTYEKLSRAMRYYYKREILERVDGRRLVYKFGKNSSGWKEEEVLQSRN
Outline: as §1

[9] = target: CRX (Homo sapiens, UniProt O43186 1-299); settings: protein: recombinant; tags: N-terminal GST; dsDNA, one strand shown
Sequence of CRX (O43186 whole entry): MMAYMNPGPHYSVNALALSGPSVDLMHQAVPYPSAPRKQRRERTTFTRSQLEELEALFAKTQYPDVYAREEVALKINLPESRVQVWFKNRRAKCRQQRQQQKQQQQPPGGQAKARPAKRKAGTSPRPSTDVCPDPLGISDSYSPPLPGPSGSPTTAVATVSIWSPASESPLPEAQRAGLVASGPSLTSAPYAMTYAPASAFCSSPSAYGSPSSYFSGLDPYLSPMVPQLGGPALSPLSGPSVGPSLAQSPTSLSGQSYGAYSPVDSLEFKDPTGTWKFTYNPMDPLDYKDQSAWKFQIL
Outline: as §1

[10] = target: ETV1 (Homo sapiens, UniProt P50549 1-477); settings: protein: recombinant; tags: N-terminal GST; dsDNA, one strand shown
Sequence of ETV1 (P50549 whole entry): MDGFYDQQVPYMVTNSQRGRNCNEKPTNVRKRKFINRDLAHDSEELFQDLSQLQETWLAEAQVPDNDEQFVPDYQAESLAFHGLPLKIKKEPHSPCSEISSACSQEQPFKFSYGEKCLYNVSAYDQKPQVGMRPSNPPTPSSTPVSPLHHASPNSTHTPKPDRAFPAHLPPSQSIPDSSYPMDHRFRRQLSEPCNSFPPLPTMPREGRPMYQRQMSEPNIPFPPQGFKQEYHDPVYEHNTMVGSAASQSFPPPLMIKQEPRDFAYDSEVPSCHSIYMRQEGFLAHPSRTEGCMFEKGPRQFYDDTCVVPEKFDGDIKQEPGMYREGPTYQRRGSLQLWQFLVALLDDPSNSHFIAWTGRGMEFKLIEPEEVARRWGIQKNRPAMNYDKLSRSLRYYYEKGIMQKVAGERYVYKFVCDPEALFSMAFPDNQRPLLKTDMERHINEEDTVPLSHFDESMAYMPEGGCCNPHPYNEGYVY
Outline: as §1

[11] = target: T6, ERF (Homo sapiens, UniProt P50548 1-548); settings: protein: recombinant; tags: N-terminal GST; dsDNA, one strand shown
T6 sequence: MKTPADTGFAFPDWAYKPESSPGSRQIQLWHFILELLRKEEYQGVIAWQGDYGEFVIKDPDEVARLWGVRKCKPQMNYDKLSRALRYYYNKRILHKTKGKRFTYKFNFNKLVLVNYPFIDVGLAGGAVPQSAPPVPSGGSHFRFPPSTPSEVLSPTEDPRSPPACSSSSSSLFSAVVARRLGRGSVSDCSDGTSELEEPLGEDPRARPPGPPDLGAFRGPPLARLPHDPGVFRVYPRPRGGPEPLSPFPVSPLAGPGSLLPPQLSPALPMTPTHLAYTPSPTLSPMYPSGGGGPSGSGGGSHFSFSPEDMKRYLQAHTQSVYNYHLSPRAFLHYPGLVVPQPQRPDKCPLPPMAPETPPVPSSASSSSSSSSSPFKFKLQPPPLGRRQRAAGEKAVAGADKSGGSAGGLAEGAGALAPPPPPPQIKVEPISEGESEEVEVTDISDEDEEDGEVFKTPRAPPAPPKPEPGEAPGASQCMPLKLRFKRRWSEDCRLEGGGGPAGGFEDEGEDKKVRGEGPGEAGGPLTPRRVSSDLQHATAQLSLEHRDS
Outline: as §1

[12] = target: T7, ETV3L (Homo sapiens, UniProt Q6ZN32 1-361); settings: protein: recombinant; tags: N-terminal GST; dsDNA, one strand shown
T7 sequence: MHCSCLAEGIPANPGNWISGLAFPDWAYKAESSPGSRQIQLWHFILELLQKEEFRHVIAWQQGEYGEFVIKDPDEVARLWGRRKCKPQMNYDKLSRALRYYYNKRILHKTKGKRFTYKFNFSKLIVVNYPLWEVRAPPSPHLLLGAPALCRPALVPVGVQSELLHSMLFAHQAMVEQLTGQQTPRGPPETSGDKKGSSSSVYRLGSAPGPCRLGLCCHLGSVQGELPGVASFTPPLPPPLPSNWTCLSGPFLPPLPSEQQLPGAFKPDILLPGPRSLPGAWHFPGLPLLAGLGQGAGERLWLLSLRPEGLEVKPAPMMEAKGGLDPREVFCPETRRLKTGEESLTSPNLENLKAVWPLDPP
Outline: as §1

[13] = target: T8, ETS2 (Homo sapiens, UniProt P15036 1-469); settings: protein: recombinant; tags: N-terminal GST; dsDNA, one strand shown
T8 sequence: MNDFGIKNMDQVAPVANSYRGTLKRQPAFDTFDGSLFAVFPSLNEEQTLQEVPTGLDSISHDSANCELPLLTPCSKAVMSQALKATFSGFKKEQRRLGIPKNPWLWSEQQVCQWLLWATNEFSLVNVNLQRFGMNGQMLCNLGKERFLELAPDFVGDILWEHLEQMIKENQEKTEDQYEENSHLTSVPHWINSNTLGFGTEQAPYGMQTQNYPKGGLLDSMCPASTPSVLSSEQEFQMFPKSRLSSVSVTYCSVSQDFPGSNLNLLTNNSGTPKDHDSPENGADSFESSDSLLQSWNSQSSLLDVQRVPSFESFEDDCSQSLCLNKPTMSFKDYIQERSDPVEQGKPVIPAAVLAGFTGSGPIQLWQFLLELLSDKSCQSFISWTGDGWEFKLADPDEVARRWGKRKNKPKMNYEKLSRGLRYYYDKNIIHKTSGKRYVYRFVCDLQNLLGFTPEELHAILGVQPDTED
Outline: as §1

[14] = target: T9, SPDEF (Homo sapiens, UniProt O95238 1-335); settings: protein: recombinant; tags: N-terminal GST; dsDNA, one strand shown
T9 sequence: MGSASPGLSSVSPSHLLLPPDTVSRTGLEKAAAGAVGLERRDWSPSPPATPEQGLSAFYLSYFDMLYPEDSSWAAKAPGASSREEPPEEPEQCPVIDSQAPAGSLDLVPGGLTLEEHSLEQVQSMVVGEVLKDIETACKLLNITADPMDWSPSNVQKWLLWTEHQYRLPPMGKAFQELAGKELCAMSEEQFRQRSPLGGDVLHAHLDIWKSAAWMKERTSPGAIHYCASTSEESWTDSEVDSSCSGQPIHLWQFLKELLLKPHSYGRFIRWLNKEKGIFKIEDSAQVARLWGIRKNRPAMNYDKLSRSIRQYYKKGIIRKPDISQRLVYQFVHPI
Outline: as §1

[15] = target: T10, ETV7 (Homo sapiens, UniProt Q9Y603 1-341); settings: protein: recombinant; tags: N-terminal GST; dsDNA, one strand shown
T10 sequence: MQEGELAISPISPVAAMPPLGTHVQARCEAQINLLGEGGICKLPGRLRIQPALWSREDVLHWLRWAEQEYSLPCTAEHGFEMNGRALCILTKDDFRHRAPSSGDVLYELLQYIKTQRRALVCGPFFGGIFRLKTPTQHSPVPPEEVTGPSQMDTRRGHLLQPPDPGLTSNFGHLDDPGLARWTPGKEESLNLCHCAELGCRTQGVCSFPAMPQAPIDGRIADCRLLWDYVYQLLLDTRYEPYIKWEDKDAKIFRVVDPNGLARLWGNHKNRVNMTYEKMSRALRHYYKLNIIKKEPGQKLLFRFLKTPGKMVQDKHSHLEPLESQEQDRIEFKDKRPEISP
Outline: as §1

[16] = target: T11, ELF5 (Homo sapiens, UniProt Q9UKW6-2 1-255); settings: protein: recombinant; tags: N-terminal GST; dsDNA, one strand shown
T11 sequence: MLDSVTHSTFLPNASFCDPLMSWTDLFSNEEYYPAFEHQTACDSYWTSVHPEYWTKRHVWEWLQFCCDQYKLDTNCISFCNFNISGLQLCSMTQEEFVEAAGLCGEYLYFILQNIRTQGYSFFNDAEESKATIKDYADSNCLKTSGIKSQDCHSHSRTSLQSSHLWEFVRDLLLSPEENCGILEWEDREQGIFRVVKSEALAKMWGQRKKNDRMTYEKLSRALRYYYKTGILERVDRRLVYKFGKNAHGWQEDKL
Outline: as §1

[17] = target: T12, ETV3 (Homo sapiens, UniProt P41162-2 1-143); settings: protein: recombinant; tags: N-terminal GST; dsDNA, one strand shown
T12 sequence: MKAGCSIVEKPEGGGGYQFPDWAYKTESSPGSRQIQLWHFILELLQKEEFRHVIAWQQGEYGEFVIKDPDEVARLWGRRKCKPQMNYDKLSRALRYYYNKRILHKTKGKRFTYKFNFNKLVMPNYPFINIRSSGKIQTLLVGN
Outline: as §1

[18] = target: ETV6 (Homo sapiens, UniProt P41212 1-452); settings: protein: recombinant; tags: N-terminal GST; dsDNA, one strand shown
Sequence of ETV6 (P41212 whole entry): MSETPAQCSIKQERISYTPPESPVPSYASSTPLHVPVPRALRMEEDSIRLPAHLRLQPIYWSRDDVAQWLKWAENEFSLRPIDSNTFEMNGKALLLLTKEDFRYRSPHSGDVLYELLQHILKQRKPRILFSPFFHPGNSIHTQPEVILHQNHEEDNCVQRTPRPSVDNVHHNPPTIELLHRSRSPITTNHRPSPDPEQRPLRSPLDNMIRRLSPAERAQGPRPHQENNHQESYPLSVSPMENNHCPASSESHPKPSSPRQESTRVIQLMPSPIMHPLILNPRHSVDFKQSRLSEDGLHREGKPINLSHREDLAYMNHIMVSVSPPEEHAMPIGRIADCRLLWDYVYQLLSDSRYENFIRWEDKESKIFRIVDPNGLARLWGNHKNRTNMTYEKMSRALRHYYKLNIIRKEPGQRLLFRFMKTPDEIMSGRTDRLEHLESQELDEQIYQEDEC
Outline: as §1

Sequence	binding signal [1]	binding signal [2]	binding signal [3]	binding signal [4]	binding signal [5]	binding signal [6]	binding signal [7]	binding signal [8]	binding signal [9]	binding signal [10]	binding signal [11]	binding signal [12]	binding signal [13]	binding signal [14]	binding signal [15]	binding signal [16]	binding signal [17]	binding signal [18]
AACGCT	1.18 fold enrichment (6-mer frequency, TF over GST control)	1.23 fold enrichment (6-mer frequency, TF over GST control)	1.06 fold enrichment (6-mer frequency, TF over GST control)	1.26 fold enrichment (6-mer frequency, TF over GST control)	1.27 fold enrichment (6-mer frequency, TF over GST control)	1.22 fold enrichment (6-mer frequency, TF over GST control)	1.24 fold enrichment (6-mer frequency, TF over GST control)	1.14 fold enrichment (6-mer frequency, TF over GST control)	1.17 fold enrichment (6-mer frequency, TF over GST control)	1.2 fold enrichment (6-mer frequency, TF over GST control)	1.26 fold enrichment (6-mer frequency, TF over GST control)	1.15 fold enrichment (6-mer frequency, TF over GST control)	1.13 fold enrichment (6-mer frequency, TF over GST control)	1.2 fold enrichment (6-mer frequency, TF over GST control)	1.24 fold enrichment (6-mer frequency, TF over GST control)	1.19 fold enrichment (6-mer frequency, TF over GST control)	1.24 fold enrichment (6-mer frequency, TF over GST control)	1.27 fold enrichment (6-mer frequency, TF over GST control)
TAAGTA	1.16 fold enrichment (6-mer frequency, TF over GST control)	1.18 fold enrichment (6-mer frequency, TF over GST control)	1.76 fold enrichment (6-mer frequency, TF over GST control)	1.25 fold enrichment (6-mer frequency, TF over GST control)	1.24 fold enrichment (6-mer frequency, TF over GST control)	1.18 fold enrichment (6-mer frequency, TF over GST control)	1.38 fold enrichment (6-mer frequency, TF over GST control)	1.36 fold enrichment (6-mer frequency, TF over GST control)	2.63 fold enrichment (6-mer frequency, TF over GST control)	1.29 fold enrichment (6-mer frequency, TF over GST control)	1.24 fold enrichment (6-mer frequency, TF over GST control)	1.22 fold enrichment (6-mer frequency, TF over GST control)	1.2 fold enrichment (6-mer frequency, TF over GST control)	1.21 fold enrichment (6-mer frequency, TF over GST control)	1.13 fold enrichment (6-mer frequency, TF over GST control)	1.25 fold enrichment (6-mer frequency, TF over GST control)	1.23 fold enrichment (6-mer frequency, TF over GST control)	1.28 fold enrichment (6-mer frequency, TF over GST control)
